Data reported in PubChem BioAssay AID1159580 (chemical genetic matrix, 2015).
In all, about 5,500 compounds went through this assay and about 2,000 (36%) were called active. Roughly 18% stayed inconclusive and do not appear here. Rule as the data show it: active = normalized growth mostly below about 0.91 (no sharp cut-off); inconclusive = no clear call, values can overlap the other calls; inactive = mostly above about 0.92. This is one part of the list.

Assay: chemical genetic growth profiling, strain panel (AID 1159580);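 also: tested at 20 µM; growth read once vehicle control cultures reached saturation at 30 °C; 1 = growth at the plate median or of vehicle wells; lower values mean less growth of the strain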
Conditions: S. cerevisiae deletion strains, growth OD

Measured: normalized growth

COc1ccc(CN2CSC(=S)N(Cc3ccc(OC)cc3)C2)cc1
inactive: locus YAR019C, strain CDC15, active compounds read low 0.952 | locus YBL105C, strain PKC1, active compounds read low 0.98 | locus YBR135W, strain CKS1, active compounds read low 0.972 | locus YBR136W, strain MEC1, active compounds read low 0.968 | locus YBR160W, strain CDC28, active compounds read low 0.974 | locus YDL017W, strain CDC7, active compounds read low 0.981 | locus YDL028C, strain MPS1, active compounds read low 0.951 | locus YDL101C, strain DUN1, active compounds read low 0.992 | locus YDL108W, strain KIN28, active compounds read low 0.955 | locus YDL132W, strain cdc53, active compounds read low 0.966 | locus YDL214C, strain PRR2, active compounds read low 0.937 | locus YDR052C, strain DBF4, active compounds read low 0.975 | locus YDR054C, strain cdc34, active compounds read low 0.961 | locus YDR226W, strain ADK1, active compounds read low 0.961 | locus YDR477W, strain SNF1, active compounds read low 0.958 | locus YER123W, strain YCK3, active compounds read low 0.891 | locus YER133W, strain GLC7, active compounds read low 0.946 | locus YFL009W, strain cdc4, active compounds read low 0.957 | locus YFL029C, strain CAK1, active compounds read low 0.95 | locus YFR003C, strain YPI1, active compounds read low 0.967 | locus YFR019W, strain FAB1, active compounds read low 0.961 | locus YFR028C, strain CDC14, active compounds read low 0.957 | locus YGR040W, strain KSS1, active compounds read low 0.947 | locus YGR052W, strain FMP48, active compounds read low 0.996 | locus YGR092W, strain DBF2, active compounds read low 0.864 | locus YHR030C, strain SLT2, active compounds read low 0.97 | locus YHR079C, strain IRE1, active compounds read low 0.908 | locus YHR082C, strain KSP1, active compounds read low 0.999 | locus YHR205W, strain SCH9, active compounds read low 0.891 | locus YIL147C, strain SLN1, active compounds read low 0.95 | locus YJL095W, strain BCK1, active compounds read low 0.981 | locus YJL128C, strain PBS2, active compounds read low 0.952 | locus YJL157C, strain FAR1, active compounds read low 0.954 | locus YJR016C, strain ILV3, active compounds read low 0.965 | locus YJR066W, strain TOR1 (second series), active compounds read low 0.94 | locus YJR066W, strain TOR1, active compounds read low 0.998 | locus YKL048C, strain ELM1, active compounds read low 0.958 | locus YKL067W, strain YNK1, active compounds read low 0.954 | locus YKL101W, strain HSL1, active compounds read low 0.94 | locus YKL193C, strain SDS22, active compounds read low 0.964 | locus YKL203C, strain TOR2, active compounds read low 0.989 | locus YLR113W, strain HOG1, active compounds read low 0.91 | locus YLR133W, strain CKI1, active compounds read low 0.961 | locus YLR403W, strain SFP1, active compounds read low 0.927 | locus YML070W, strain DAK1, active compounds read low 0.935 | locus YMR001C, strain CDC5, active compounds read low 0.978 | locus YMR205C, strain PFK2 (second series), active compounds read low 0.945 | locus YMR277W, strain FCP1, active compounds read low 0.97 | locus YNL006W, strain LST8, active compounds read low 0.945 | locus YNL020C, strain ARK1, active compounds read low 0.94 | locus YNL161W, strain CBK1, active compounds read low 0.987 | locus YNL183C, strain NPR1, active compounds read low 0.951 | locus YNL207W, strain RIO2, active compounds read low 0.964 | locus YNL222W, strain SSU72, active compounds read low 0.966 | locus YNL307C, strain MCK1 (second series), active compounds read low 0.905 | locus YOL078W, strain AVO1, active compounds read low 0.967 | locus YOL136C, strain PFK27, active compounds read low 0.956 | locus YOR061W, strain CKA2, active compounds read low 0.939 | locus YOR119C, strain RIO1, active compounds read low 0.985 | locus YOR231W, strain MKK1, active compounds read low 0.937 | locus YOR329C, strain SCD5, active compounds read low 0.979 | locus YPL031C, strain PHO85, active compounds read low 0.95 | locus YPL153C, strain RAD53, active compounds read low 0.931 | locus YPL204W, strain HRR25, active compounds read low 0.931 | locus YPL209C, strain IPL1, active compounds read low 0.966 | locus YPL256C, strain CLN2, active compounds read low 0.953 | locus YPR025C, strain CCL1, active compounds read low 0.98 | locus YPR106W, strain ISR1, active compounds read low 0.983 | locus YPR111W, strain DBF20, active compounds read low 0.979 | strain NNK1, active compounds read low 0.984 | strain TSCII, active compounds read low 0.964
